High-throughput results deposited in PubChem BioAssay by several laboratories.
Kir21 block: inhibitors of mouse Kir2.1 inward-rectifier potassium channel; actives 0.85% (n = 310,000); Inward rectifier potassium channel 2 (Mus musculus), P35561; B-score at 10 µM; HEK293-Kir2.1, FluxOR thallium flux fluorescence; active compounds read low;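 active = fluorescence ratio B-score at or below minus 3 SD of library scores, with starting-brightness B-score within 2 SD, cut at about -4.2 in these data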;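 also: channel flux triggered by added potassium and thallium sulfate stimulus; B-score of peak minus minimum fluorescence over baseline after thallium stimulus; more negative B-score means stronger Kir2.1 block with less thallium influx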
Target sequence (P35561 whole entry, looked up): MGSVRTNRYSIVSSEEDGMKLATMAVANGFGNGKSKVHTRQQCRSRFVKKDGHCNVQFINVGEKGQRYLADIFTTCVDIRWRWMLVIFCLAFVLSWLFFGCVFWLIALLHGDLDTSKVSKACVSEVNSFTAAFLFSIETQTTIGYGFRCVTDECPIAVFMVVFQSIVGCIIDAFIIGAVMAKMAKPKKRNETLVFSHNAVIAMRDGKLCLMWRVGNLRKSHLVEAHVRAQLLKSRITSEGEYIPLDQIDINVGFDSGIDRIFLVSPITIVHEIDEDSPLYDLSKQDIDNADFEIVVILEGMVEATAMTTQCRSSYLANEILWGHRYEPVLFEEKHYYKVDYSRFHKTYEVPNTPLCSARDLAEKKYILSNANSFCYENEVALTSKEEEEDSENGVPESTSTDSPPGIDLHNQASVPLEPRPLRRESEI
CHT allo act: CHT positive allosteric modulators, primary screen, cell-based, membrane potential dye, choline EC20 | High affinity choline transporter 1 (Homo sapiens), Q9GZV3 | CHT-expressing cells; active compounds read high; LV-AA mutant CHT in HEK293 cells | B-score at 10 µM | actives 0.49% (n = 310,000) | AID 488977, 2010;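 active = initial fluorescence not abnormally high and integrated response B-score, plate-corrected, over 3 SD above library mean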
ANO1 block: TMEM16A chloride channel inhibitors, primary screen, cell-based, HTS. actives 1.2% (n = 310,000). HEK293 TMEM16A/YFP iodide influx fluorescence, ionomycin. AID 588511, 2011. normalized B-score (activity score, 25-100; higher = stronger inhibition) at 10 µM;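 active = ratio plate-corrected score three or more library SD toward inhibition, starting fluorescence score within five deviations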;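 also: score derived from kinetic fluorescence span divided by baseline fluorescence per well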
Rce1 inhib: yeast Rce1p protease inhibitors, primary screen, biochemical, fluorescence, cell-free homogeneous | CAAX prenyl protease 2 (Saccharomyces cerevisiae (strain ATCC 204508 / S288c)), Q03530 | yeast membranes, quenched prenylated peptide cleavage fluorescence | calls only | actives 0.27% (n = 290,000);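 active = fall in fluorescence gain of 50% or more versus controls, with final raw signal at or below 3038400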;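 also: plate controls were neutral control wells for no effect and wells lacking membranes for full effect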
ANO1 activ: TMEM16A chloride channel activators or potentiators, primary screen, cell-based, HTS; Anoctamin-1 (Mus musculus), Q8BHY3; HEK293 TMEM16A/YFP-H148Q/I152L, iodide quench fluorescence; active compounds read low; B-score at 10 µM; actives 0.3% (n = 340,000);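 active = fluorescence-ratio B-score plate-corrected deviation score at least 3 library SD below zero, with starting fluorescence score within 5 deviations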;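 also: channel opened by trigger with iodide after compound preincubation; score built on the fluorescence ratio of max minus min over baseline; more negative score means more quench and so TMEM16A activation or potentiation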
CHT inh: inhibitors of human choline transporter CHT; CHT-expressing cells, membrane potential dye, choline response; active compounds read low; B-score at 10 µM; actives 0.86% (n = 310,000);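 active = B-score over 3 SD under the library average, and starting fluorescence ratio not unusually high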;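 also: choline stimulus applied at its EC90 after an EC20 pre-addition; B-score computed on integrated fluorescence ratio after choline addition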
CHT inh conf: CHT inhibitors, confirmation, cell-based, membrane potential dye, duplicate. shares compounds with CHT inh. CHT-expressing cells, choline membrane potential dye; LV-to-AA substituted CHT, HEK293 cells. CHT activity remaining % of control (active compounds read low), % at 10 µM. actives 70% (n = 2,400);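 active = choline transporter activity left, mean of duplicates at 10 µM, below buffer-only control mean minus 3 SD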;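 also: depolarization triggered by choline at its EC90 following an EC20 pre-addition; 0% = hemicholinium-3 full block and 100% = buffer-only control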
HEK293 CHT ctr: membrane potential effects in parental HEK293, counter-screen for CHT inhibitor project, cell-based, membrane potential dye; shares compounds with CHT inh; choline response; active = decrease or increase beyond buffer ±3SD; membrane potential ratio readout (active if shifted either direction beyond buffer ±3SD; no single direction) at 10 µM; actives 4% (n = 2,400); AID 493222, 2011;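 also: parental cells lack the transporter so any hit is non-specific; ratio is peak minus trough fluorescence over baseline after EC90 choline challenge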
* = called active by the depositor; i = inactive; . = no result shown. An excerpt weighted towards active compounds, which were near 3.2% of everything screened.

SMILES	Kir21 block	CHT allo act	ANO1 block	Rce1 inhib	ANO1 activ	CHT inh	CHT inh conf	HEK293 CHT ctr
O=C(Cc1ccccc1F)c1ccc(O)cc1O	-0.79	i	i	i	i	-6.19*	45.1%*	i
CC1=C(C(=O)Nc2cccc(C(=O)NC3CCCCC3C)c2)SCCO1 (stereo not drawn)	-0.32	i	i	i	i	i	46.4%*	i
O=C(NNC1=C(C(=O)C(F)(F)F)CCC1)c1ccccc1O	-0.47	i	100*	i	i	-6.49*	30.6%*	i
O=C(CN1C(=O)c2ccccc2S1(=O)=O)NCCc1ccc(F)cc1	.	.	.	.	i	.	.	.
COc1cc(OC)cc(-c2nc3ccccc3c(=O)n2OC(=O)c2ccccc2C)c1	1.55	i	i	i	i	i	.	.
COc1cc(/C=C2/C(=O)N(c3cccc(Br)c3)N=C2C)cc(OC)c1O	1.34	i	i	i	i	-5.17*	45.3%*	i
O=Nc1c(O)[nH]c2ccc(Cl)c(Cl)c12	.	.	.	.	i	.	.	.
O=C1CN(C(=O)COC(=O)c2ccc[n+]([O-])c2)c2ccccc2N1	-1.25	i	i	i	i	i	.	.
O=C(CN(c1ccccc1)S(=O)(=O)c1ccc(Cl)cc1)Nc1cccnc1	0.01	i	i	i	i	i	.	.
C#Cc1ccc(CN2CCN(Cc3ccsc3)C(CCO)C2)cc1 (stereo not drawn)	-0.97	i	i	i	i	i	.	.
COc1cc(Br)cc(/C=N/NC(=O)Cc2ccccc2)c1O	0.18	i	i	i	i	i	.	.
CCCn1c2ccccc2c2cnn(CC(=O)NCCN(CC)CC)c(=O)c21	0.05	i	i	i	i	-9.14*	-3.9%*	i
CCCCNC(=O)Nc1ccccc1CC	-0.17	i	i	i	i	i	.	.
O=C(O)CCn1cc(/C=C/C(=O)c2ccc(Cl)cc2)c(-c2ccc(Br)cc2)n1	.	i	i	.	i	i	.	.
Cc1ccc(S(=O)(=O)n2cnc(C)c2)cc1	-0.09	i	i	i	i	i	.	.
COc1ccc2nc(NC(=O)c3sc4nc(C)cc(C)c4c3N)sc2c1	-0.99	i	i	i	i	i	.	.
Cc1ccc(C#CC[N+]2(C)CCCCC2)cc1	-1.11	i	i	i	i	-6.05*	43.1%*	i
CCCN(CC(=O)Nc1ccccc1OC)C(=O)C1=COCCO1	.	.	.	.	i	.	.	.
Cn1ccnc1C(=O)Cc1ccc([N+](=O)[O-])cc1	-0.24	i	i	i	i	i	.	.
CCCN(C(=O)c1cn(CC)c2nc(C)ccc2c1=O)c1c(N)n(Cc2ccccc2)c(=O)[nH]c1=O	-0.11	i	i	i	i	-5.29*	32.6%*	i
CSC(SC)=C(C#N)C(=O)c1ccccc1	-4.39*	i	i	i	i	-5.04*	36.9%*	i
COc1ccc(CC(=O)N2CCc3cc(OC)c(OC)cc3C2C)c(OC)c1 (stereo not drawn)	-0.4	i	i	i	i	-12.1*	i	i
CSCC(C)N1CCC(CCC(=O)NC2CC2)CC1 (stereo not drawn)	-0.24	i	i	i	i	i	.	.
CC(=O)Oc1ccc2cc(-c3ccccc3)c(=O)oc2c1	1.92	i	i	i	i	i	.	.
CCCCCc1nc2sc3c(c2c(=O)n1NC(=O)c1ccc([N+](=O)[O-])cc1)CC(C)(C)OC3	-0.05	i	25*	i	i	-12.2*	28.3%*	i
SMILES	Kir21 block	CHT allo act	ANO1 block	Rce1 inhib	ANO1 activ	CHT inh	CHT inh conf	HEK293 CHT ctr
CCCNS(=O)(=O)c1cccc(C(=O)NC2CCCc3ccccc32)c1 (stereo not drawn)	-0.42	i	i	i	i	-12.2*	19.9%*	i
CC(C)(C)NC(=O)COc1ccc2oc3c(c2c1)CCCC3	-0.76	i	i	.	i	i	.	.
CCn1c(COc2ccc(C)cc2)nnc1SCC(=O)C(C)(C)C	-2.74	i	i	i	i	i	.	.
O=C(CCCCCCN1C(=O)c2ccccc2C1=O)N1CCC(c2ccccc2)C1 (stereo not drawn)	-0.28	i	i	i	i	-6.08*	i	i
Cc1cc(/C=C2\C(=N)N3N=C(C(C)C)SC3=NC2=O)c(C)n1-c1ccccc1	-1.51	i	i	i	i	i	.	.
COc1cc(NC(=O)CSc2ncnc3sc4c(c23)CCC(C)C4)c(C(=O)O)cc1OC (stereo not drawn)	-0.06	i	i	i	i	-6.3*	69.8%*	i
CC(OC(=O)CCN1C(=O)c2cccc([N+](=O)[O-])c2C1=O)C(=O)Nc1cc(Cl)cc(Cl)c1 (stereo not drawn)	-3.36	i	i	i	i	-6.59*	60.4%*	i
CCN(Cc1ccncc1)C(=O)c1cc(COc2c(C)cccc2C)on1	-1.32	i	i	i	i	-5.45*	52.6%*	i
CC1CCCCC1NC(=O)c1cccc(N2C(=O)C3C4C=CC(C4)C3C2=O)c1 (stereo not drawn)	0.08	i	i	i	i	-8.4*	28.3%*	i
CCn1c(=O)cc(SCC(=O)NCc2ccc(C)o2)c2ccccc21	-1.01	i	i	i	i	-5.08*	i	i
COc1cc2c(cc1OC)C(C)N(C(=O)c1cccs1)CC2 (stereo not drawn)	1.22	i	i	i	i	i	.	.
COc1cc(/C=C2/C(=O)N(c3ccc(Br)cc3)N=C2C)cc([N+](=O)[O-])c1O	-0.4	i	i	i	.	i	.	.
O=C(Nc1ncnc2sc3c(c12)CCCC3)c1ccncc1	0.4	i	i	i	i	i	.	.
